Screens: PubChem BioAssay, several laboratories
TIM10 inh = growth inhibitors of TIM10 yeast strain | S. cerevisiae TIM10 strain growth, BacTiter-Glo luminescence, 24 h | inhibition, % at 10 µM | 330,000 compounds, 1.4% hits;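 active = inhibition of 40% or more at the single tested concentration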;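 also: wild-type TIM10 isogenic control strain grown at permissive 25 °C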
tim10-1 inh = tim10-1 yeast growth inhibition; 330,000 compounds, 2.2% hits; AID 463190; S. cerevisiae tim10-1 ts strain growth, BacTiter-Glo, 24 h; inhibition, % at 20 µM;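 active = inhibition of at least 40%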;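 also: mutant grown at 25 °C; 0% = DMSO wells with yeast and 100% = wells holding no yeast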
NALP3 yeast inh = inhibitors of NALP3 inflammasome in yeast; Yeast reconstituted NLRP3/ASC/caspase-1, beta-gal luminescence, 24 h; inhibition, % at 10 µM; 330,000 compounds, 0.39% hits;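 active = inhibition of 50% or more; inactive = inhibition below 50%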;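 also: plate controls were induced DMSO wells for no effect and uninduced yeast grown without galactose for full effect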
tim23-1 inh = inhibits growth of tim23-1 mutant yeast; S. cerevisiae tim23-1 growth, BacTiter-Glo luminescence, 24 h; 330,000 compounds, 1.3% hits; AID 463212; inhibition, % at 20 µM;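 active = growth inhibition of the mutant yeast at or above 50%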;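 also: temperature-sensitive mutant grown at 25 °C; plate controls were DMSO-treated mutant yeast for no effect and medium wells lacking yeast for full effect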
PfHsp90 yeast 2 = inhibits growth of yeast expressing Plasmodium falciparum Hsp90. 310,000 compounds, 0.32% hits. AID 504621. S. cerevisiae expressing PfHsp90, BacTiter-Glo ATP, 48 h; yeast lacking PDR1 and PDR3 efflux regulators. inhibition, % at 9.4 µM;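 active = every replicate shows inhibition above about 80%, whatever the replicate mean, limit read from the data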;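 also: 0% = DMSO neutral controls and 100% = 20 µM radicicol positive controls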
tim10-1 confirm = tim10-1 yeast growth inhibition, confirmed. 7,400 compounds, 56% hits. inhibition, % at 20 µM. shares compounds with tim10-1 inh. S. cerevisiae tim10-1 ts strain growth, BacTiter-Glo, 24 h;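 active = inhibition of yeast growth at or above a set limit in either of two repeat tests at 20 µM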;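 also: tim10-1 mutant grown at permissive 25 °C to find synthetic lethal compounds; 0% = DMSO yeast wells and 100% = medium wells without yeast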
TIM10 conf = confirmation of TIM10 yeast growth inhibitors | inhibition, % at 10 µM | AID 463215 | shares compounds with TIM10 inh | S. cerevisiae tim10 strain growth, BacTiter-Glo luminescence, 24 h | 4,600 compounds, 63% hits;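 active = inhibition of yeast growth at or above a set limit in either of two replicates at 10 µM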;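 also: this counterscreen used the strain with wild-type TIM10; 0% = yeast with DMSO and 100% = medium wells lacking yeast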
Numbers without * were called inactive; · = no result shown. A selection: hits, their analogues and other compounds. The true share with any hit is near 3.7%.

SMILES	TIM10 inh	tim10-1 inh	NALP3 yeast inh	tim23-1 inh	PfHsp90 yeast 2	tim10-1 confirm	TIM10 conf
Cc1cc(NCc2ccccc2)nc(-c2ccccc2O)n1	66*	64*	2	47	·	49*	46*
COc1ccc2[nH]cc(CCNC(=O)c3ccco3)c2c1	5	-2	8	-4	-6	·	·
CC[C@]12C(=O)N(C)C[C@H]([C@@H]3C(=O)N(C)C(=O)[C@@H]31)N2C(=O)c1ccc(Cl)cc1	·	·	·	·	6	·	·
S=C(N/N=C/c1ccco1)NC1CC2CCC1C2 (centres undefined)	42*	51*	28	49	-10	36*	51*
C=CCn1c(-c2ccccc2OC)n[nH]c1=S	6	12	16	9	14	·	·
CSc1ccccc1NC(=O)CN(C)C(=O)c1ccc(NC(=O)c2cccs2)cc1	13	5	15	15	-6	·	·
FC(F)Sc1ccc(NC(=S)NCC2CCCCC2)cc1	69*	71*	27	48	-1	60*	60*
CC(C)Cc1nc2oc3c(NCCCN4CCOCC4)ncnc3c2c2c1CCC2	15	24	0	1	28	·	·
CCCCCCn1nc(C(=O)OCC(=O)NC2CCS(=O)(=O)C2)c2ccccc2c1=O (centres undefined)	-1	10	-13	7	·	·	·
NS(=O)(=O)c1ccc(CNS(=O)(=O)c2ccc3c(c2)OCCO3)cc1	6	-7	5	2	-9	·	·
CSc1nc2ccc(S(=O)(=O)N(C)C)cc2s1	-4	12	47	1	·	·	·
O=C(NCc1ccccn1)c1cccc(S(=O)(=O)NCc2ccccc2)c1	-9	7	6	-14	-17	·	·
CC(C)NC(=S)N/N=C/c1sc(N2CCCCC2)nc1-c1cccs1	50*	53*	2	47	-37	48*	35*
CCOC(=O)c1ccc(Nc2cc(C)nc(-c3ccccc3O)n2)cc1	26	20	2	22	·	·	·
COc1ccc(/C=C2\CCc3ccccc3C2=O)cc1Cn1nc(C)cc1C	49*	45*	12	47	-1	37*	40*
Cc1cccc(CN2C(=O)[C@H]3Cc4c([nH]c5ccccc45)C(C)(C)N3C2=O)c1	43*	44*	-5	48	·	35*	35*
COc1cccc(C(=O)Nc2cc(C(F)(F)F)ccc2Cl)c1	27	31	23	30	-13	·	·
C=C(C(=O)Oc1c(C(C)(C)C)cccc1C(C)(C)C)c1ccccc1	5	6	11	3	6	·	·
NC(=O)/C=C\C(=O)Nc1cccc(C(F)(F)F)c1	56*	61*	25	31	97*	55*	66*
O=C(NCCN1CCOCC1)c1cccc(NS(=O)(=O)c2ccc(Br)cc2)c1	-7	4	19	8	-4	·	·
Cc1ccc2nc(-c3ccc(Br)o3)oc(=O)c2c1	48*	41*	15	50	-1	35*	33*
Cn1c(=O)oc2cc(S(=O)(=O)Nc3cccc4c3CCCC4)ccc21	25	29	10	9	14	·	·
CC1C/C(=C/c2ccncc2)C(=O)/C(=C/c2ccncc2)C1 (centres undefined)	84*	44*	28	-8	98*	39*	89*
CCC1CSC(Nc2ccc(C(=O)/C=C/c3ccc(Oc4ccccc4)cc3)cc2)=N1 (centres undefined)	-11	3	5	11	-15	·	·
NS(=O)(=O)c1ccc(CCNC(=O)c2ccc3ccccc3n2)cc1	5	5	-4	6	-19	·	·
SMILES	TIM10 inh	tim10-1 inh	NALP3 yeast inh	tim23-1 inh	PfHsp90 yeast 2	tim10-1 confirm	TIM10 conf
CCOc1ccc(-c2nnc(N(CC)C(=O)C3CCC3)s2)cc1	43*	43*	16	40	-42	31*	35*
CN(C)CCCN(C(=O)C1COc2ccccc2O1)c1nc2cc3c(cc2s1)OCO3 (centres undefined)	55*	56*	23	40	-15	49*	44*
CCNc1nc(NC(C)C)nc(ON=C(C)C)n1	-1	-7	4	-7	·	·	·
O=[N+]([O-])c1nn(-c2ccc3c(c2)OCCO3)n(O)c1=NC1CCCC1	58*	55*	2	40	·	47*	41*
CNC(=O)c1ccc(S(=O)(=O)c2ccc(Cl)cc2)c(NC(C)=O)c1	-5	-5	17	0	1	·	·
O=C(O)c1cccc(N/N=C/c2cn(-c3ccccc3)nc2-c2cccs2)c1	61*	47*	36	10	-23	59*	65*
CCCc1ccc(OC(=O)c2ccc(O)cc2Cl)cc1	41*	51*	10	42	2	38*	45*
Cc1nnc(NC(=O)c2cc(S(=O)(=O)N(C)C)ccc2N2CCCC2)s1	9	-12	16	12	·	·	·
N#C/C(=C/c1ccc2c(c1)OCO2)C(=O)NCCc1c[nH]c2ccccc12	63*	63*	24	47	-16	58*	56*
COc1ccc(/C=C/C(=O)C2(O)CCCCC2)cc1OC	44*	47*	15	41	·	40*	31*
Cc1cc(C)cc(N2C(=O)CC(Sc3ncn[nH]3)C2=O)c1 (centres undefined)	41*	45*	29	43	-26	35*	32*
COC(=O)c1ccccc1NC(=O)c1sc(N)nc1C	-13	14	28	-8	0	·	·
Cc1ccc(S(=O)(=O)N2CCN(c3ccccc3)CC2)c(C)c1	14	26	18	28	-1	·	·
Cc1ccc(S(=O)(=O)N2CCCC2C(=O)OCc2ccco2)cc1 (centres undefined)	13	21	7	14	10	·	·
Cc1cc(NC(=O)COC(=O)C(Nc2ccc(C(F)(F)F)cc2Cl)C(C)C)no1 (centres undefined)	50*	53*	16	43	15	23	43*
CCOc1cc(/C=N/NC(=O)c2cc(-c3cccnc3)nc3ccccc23)ccc1O	44*	45*	-4	39	-13	38*	28
CC(C)(CNC(=O)c1ccccc1NS(C)(=O)=O)N1CCCCC1	15	-5	8	3	-13	·	·
O=c1ccc2ccc(OCc3nnc(-c4ccccc4Br)o3)cc2o1	6	12	12	10	·	·	·
COc1ccccc1C1CCN(Cc2cccc([N+](=O)[O-])c2)CC1	-5	18	16	-5	34	·	·
Cc1ccc(SCCC(=O)N/N=C/c2ccccc2O)cc1	48*	43*	1	11	-3	14	44*
Cn1c(SCC(=O)Nc2ccc3c(c2)n(C)c(=O)n3C)nnc1-c1ccncc1	-15	8	-7	4	4	·	·
Cc1c(NC(=O)c2cccs2)cccc1[N+](=O)[O-]	3	15	4	11	12	·	·
COc1ccccc1OCC(=O)N/N=C/C=C/c1ccc([N+](=O)[O-])o1	48*	67*	-9	46	-1	84*	51*
